# Cruzain noTriton = blocks cruzain activity in detergent-free assay | purified cruzain, Z-FR-AMC fluorescence, no detergent | Potency, µM, without a hit: max response, negative = inhibition, most hits filed as inhibitors | AID 1476 | actives 2.3% (n = 200,000);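 also: plate controls were enzyme without inhibitor for no effect and buffer without enzyme for full effect; nearly all actives have a fitted effect of over 40% in size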
# Target sequence (P25779 123-467 limits assumed): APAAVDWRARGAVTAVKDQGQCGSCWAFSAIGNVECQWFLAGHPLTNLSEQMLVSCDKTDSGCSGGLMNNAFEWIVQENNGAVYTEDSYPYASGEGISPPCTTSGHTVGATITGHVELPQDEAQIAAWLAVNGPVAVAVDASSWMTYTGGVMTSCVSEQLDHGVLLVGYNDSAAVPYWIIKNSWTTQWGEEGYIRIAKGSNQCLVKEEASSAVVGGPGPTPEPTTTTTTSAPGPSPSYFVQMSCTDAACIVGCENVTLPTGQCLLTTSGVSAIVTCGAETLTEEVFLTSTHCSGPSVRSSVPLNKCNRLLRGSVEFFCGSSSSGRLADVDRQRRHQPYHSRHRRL
#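 Detergent-free condition (0.00005% Triton X-100) in acetate buffer pH 5.5 with DTT. 1.5 nM enzyme and compound were pre-mixed 15 min, then 2 uM Z-FR-AMC substrate added; reaction progress from fluorescence change between first and third reads (60 s).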
# Cruzain Triton = inhibitors of Trypanosoma cruzi cruzain with detergent; Potency, µM, inactives show max response, negative = inhibition, usual class: inhibitors; purified cruzain, Z-FR-AMC fluorescence, 0.01% Triton; P25779; AID 1478; actives 0.43% (n = 200,000);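 also: plate controls were neutral wells for no effect and buffer without enzyme for full effect; nearly all actives have a fitted effect of over 40% in size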
#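 Sodium acetate buffer (100 mM, pH 5.5) containing 5 mM DTT and 0.01% Triton X-100 hosted 1.5 nM cruzain and test compound for 15 min at room temperature. Cleavage of 2 uM Z-FR-AMC was then tracked by fluorescence.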
# Active calls of the source: *; ? = inconclusive. Rows were chosen to be rich in hits. Some 2.4% of all compounds tested hit in one or more screens of this group. Calls follow the shape of the dose curve; as a rule, active = well fitted curve in the direction sought with a large enough effect; inconclusive = small, poorly fitted or top-dose-only effect, or another doubt; inactive = no such curve, though single readings can be large; an effect the other way counts as inactive or inconclusive. Potency is read from the fitted curve at half-maximal effect.
SMILES,Cruzain noTriton,Cruzain Triton
c1ccc2sc(SCN(C3CCCCC3)C3CCCCC3)nc2c1,5.7%,-1.8%
O=C(Nc1ncc(S(=O)(=O)c2ccc([N+](=O)[O-])cc2)s1)c1ccc2ccccc2c1,20µM*,0.4%
O=C(CCN1C(=O)/C(=C/C=C/c2ccccc2)SC1=S)Nc1nc2ccccc2s1,7.94µM*,-7.7%
Cc1cccc(OCC(=O)Nc2cccc(-c3nnc(-c4ccccc4)o3)c2)c1C,25.1µM*,0.4%
COc1nc(-c2ccc(C)cc2)ccc1-c1noc(-c2ccc(C(C)(C)C)cc2)n1,5.3%,-0.6%
O=C(Nc1ccc(-n2nncc2-c2ccccc2)cc1)c1cccc(F)c1,8.7%,10.6%
N#C/C(=C(/O)CSc1ccccc1C(=O)O)c1nc2ccccc2s1,-3.1%,4.1%
COc1ccc2c(c1)c1c(c(=O)n(-c3ccccc3C)c(=O)n1CC(N)=O)n2C,3.9%,12.6%
Cc1ccc(-c2nnc(Nc3ccc(C(N)=O)cc3)c3ccccc23)cc1S(N)(=O)=O,-7.3%,-7.6%
CCn1c(C)c(/C=N/Nc2nc3ccccc3s2)c2ccccc21,12.6µM*,-0.8%
Cc1cc2oc(C(=O)N(Cc3ccccc3F)C3CCS(=O)(=O)C3)c(C)c2cc1Cl (configuration not stated),5.2%,-7.3%
COC(=O)c1ccccc1NC(=O)CSc1nc(=O)cc(N)n1-c1ccccc1,-1.2%,25.1µM*
NNc1nc(-c2ccccc2)cc(-c2ccccc2O)n1,15.8µM*,-5.3%
CCn1c2ccccc2c2cc(/C=N/NC(=O)c3cccc(C)c3)ccc21,7.94µM*,6.6%
O=C(Nc1cccc(Cl)c1)Nc1nc(-c2ccc(Cl)cc2)cs1,10µM*,1.4%
N#C/C(=C/c1cn(Cc2ccc(F)cc2)c2ccccc12)C(=O)Nc1cccc(Cl)c1,7.94µM*,-2.9%
COC1C=CO[C@@]2(C)Oc3c(C)c(O)c4c(O)c(c(C=NN5CCN(C)CC5)c(O)c4c3C2=O)NC(=O)/C(C)=C\C=CC(C)C(O)[C@@H](C)C(O)C(C)[C@H](OC(C)=O)C1C (some centres not stated),?,-22.4%
CCCc1nnc(NC(=O)c2cc3ccccc3oc2=O)s1,-8.9%,1.7%
COc1ccc(C)cc1NC(=O)C(OC(=O)CNC(=O)c1ccc(Br)cc1)c1ccccc1 (configuration not stated),10µM*,7.94µM*
Cc1ccccc1CN1c2ccccc2-c2nc(SCC(=O)Nc3cc(F)ccc3F)ncc2S1(=O)=O,-1.7%,0.6%
CCC(C)NC(=O)COC(=O)c1ccccc1OCC(=O)Nc1ccc(Br)cc1 (configuration not stated),14.9%,2.8%
CCc1cnc2c(c1SCC(=O)NCc1ccc(C)cc1)c(=O)n(C)c(=O)n2C,-14.9%,0.1%
Cc1ccc(NC(=O)Cn2c(O)c(N=NC(=O)c3cc4ccccc4cc3O)c3ccccc32)cc1,10µM*,-9.2%
Nc1nc(-c2ccccc2)cc(-c2ccccc2O)n1,-16.6%,-11.6%
Cc1ccc(-c2onc(C)c2C)cc1S(=O)(=O)N1CCC(C)CC1,17.6%,-5.8%
SMILES,Cruzain noTriton,Cruzain Triton
Cc1cc2oc(=O)cc(-c3ccccc3)c2c(C)c1-c1ccc(C(F)(F)F)cc1,?,-8.2%
Cc1ccc(CNc2nc3ccccc3n3nnnc23)cc1,31.6µM*,2.3%
CCSc1nnc(NC(=O)c2cc(=O)c3cc(C)ccc3o2)s1,-6.2%,-1.2%
Cc1cc(C)nc(NC(=O)CSc2nc3cc(Cl)ccc3s2)n1,6.4%,-3.4%
CC1CCN(C(=O)CSc2nc(-c3ccccc3)no2)CC1,5.1%,-8.1%
CCOC(=O)c1cc(-c2ccc(OC)cc2)n(CCC(=O)NCCc2ccccc2)c1C,?,-4.5%
COc1ccccc1Nc1nc(-c2ccccc2Cl)c2cc(Br)ccc2n1,18.3%,3.9%
CCN(C(=O)c1cc2c(Cl)nc3ccccc3c2s1)c1cccc(Cl)c1,-10.4%,-0.4%
COc1ccccc1-c1nc(C#N)c(N2CCC(Cc3ccccc3)CC2)o1,?,35.5µM*
CCOc1cccc(-c2nnc3sc(-c4ccc(C)cc4)nn23)c1,?,-3.0%
CCCCCCCCCCCCCCCC(=O)NCCCC(=O)O,1.7%,2.3%
COc1cc(/C=N/Nc2ccccc2)ccc1OC(=O)c1cccs1,12.6µM*,-2.6%
Cc1ccc(C)n1-c1nnc(N2CCCC(C(=O)NCc3cccc(Cl)c3)C2)s1 (configuration not stated),9.8%,-10.9%
O=C(Nc1ccc(-c2cn3ccccc3n2)cc1)c1ccc(Cl)cc1,12.6µM*,-2.9%
Cc1ccc(C)c(CN2C(=O)c3ccccc3S(=O)(=O)c3ccc(C(=O)OCC4CCCO4)cc32)c1 (configuration not stated),-24.6%,-0.6%
Cc1ccc(C)c(CN2C(=O)C3(c4ccccc42)N(c2ccc(Cl)cc2)C(=O)CS3(=O)=O)c1 (configuration not stated),3.16µM*,-3.3%
Nc1nonc1-c1nc2ccccc2n1Cc1ccc(Br)cc1,-3.8%,-1.8%
COc1ccc(C)cc1NC(=O)C(OC(=O)c1ccc([N+](=O)[O-])o1)c1ccccc1 (configuration not stated),?,-7.7%
CCOc1ccc(NC(=O)NCCN2CCN(c3cc(Cl)ccc3C)CC2)cc1,-5.4%,-1.6%
Cc1ccccc1-n1c(C)cc(/C=C2/C(=O)NC(=O)N(Cc3ccco3)C2=O)c1C,4.3%,-8.4%
Cc1ccc(C(=O)COC(=O)CNC(=O)c2ccc(N3C(=O)c4ccccc4C3=O)cc2)cc1C,-6.7%,-1.7%

# Compound activity (PubChem)
